Sampled rows, rich in hits. Any-hit rate of the full collection: about 4%.
Peg3 prom inh: inhibitors of Peg3 promoter; HeLa PEG-Prom luciferase reporter, luminescence, overnight; inhibition, % at 20 µM; 1.7% of 360,000 active; AID 588405;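 active = inhibition of at least 50% at 20 µM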
TROY signal inh: TROY signaling inhibition | inhibition, % at 10 µM | Q293 LMP1-TROYcd NF-kB luciferase reporter, 4 h | 0.98% of 360,000 active | AID 1347056;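 active = compounds whose plate-normalised and pattern-corrected inhibition of the luciferase reporter signal at the single screening dose is 50% or more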
TWEAK Fn14 block: blocks TWEAK-Fn14 interaction in a reporter cell assay. TWEAK-stimulated Fn14 reporter cells, luciferase luminescence, 8 h. inhibition, % at 10 µM. 2% of 360,000 active. AID 1159606; in the data active = inhibition above about 50%
CF NFkB block: inhibitors of cystic fibrosis induced NF-kB | KKLEB NF-kB-GFP reporter, PAF-induced, GFP fluorescence overnight | inhibition, % at 5 µM | 0.86% of 360,000 active;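 active = at least 50% inhibition at 5 µM, scaled per plate between neutral and stimulator controls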;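 note: PAF is a Pseudomonas aeruginosa culture filtrate used as stimulus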
HIF-2a block: inhibitors of HIF-2a; 786-0 RCC cells HIF-2a reporter, luciferase luminescence, overnight; inhibition, % at 18.8 µM; 0.72% of 360,000 active;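 active = inhibition of the luminescence signal of 40% or more relative to plate controls, in a single-dose primary screen at 18.75 µM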
KKLEB tox: CF airway cell cytotoxicity counter-screen | KKLEB CF airway cells viability, ATPlite luminescence, overnight; stronger effect = lower value; cells stimulated with P. aeruginosa culture filtrate | activity change (cytotoxicity), % at 5 µM | 0.36% of 360,000 active;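 active = corrected activity change at or below -50% at 5 µM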
Of the large screens only hits and unclear results are named; the others gave an inactive call.

Cc1cc(NC(=O)CCCC(=O)N(CC(=O)NC2CCCCC2)c2ccccc2)no1	none
NC(c1csc(Nc2cc(Oc3ccccc3)ncn2)n1)C1CCCCC1 (stereo not given)	Peg3 prom inh 99.2
CCCCn1c(NC(=O)c2ccc(Br)o2)c(S(=O)(=O)c2ccccc2)c2nc3ccccc3nc21	TROY signal inh 71, TWEAK Fn14 block 74
O=C(c1ccco1)N1CCN(Cc2nc3ccccc3[nH]2)CC1	none
COCCn1c(=S)[nH]c2cc(C(=O)N3CCc4ccccc43)ccc2c1=O	none
O=C(CSc1nc2ccccc2o1)Nc1cc(C(F)(F)F)ccc1N1CCOCC1	none
Cc1ccc(NC(=O)c2ccc3c(=O)n4c(nc3c2)CCCCC4)nc1	none
COc1ccc(-n2nc3c(N4CCC(C(=O)NCC(C)c5ccccc5)CC4)nnc(C)c3c2C)cc1 (stereo not given)	Peg3 prom inh 75
Cc1ccn2cc(C(=O)Nc3ccc4c(c3)OCCO4)nc2c1	TWEAK Fn14 block 62
CCc1cccc(NC(=O)CSC2=NS(=O)(=O)c3ccccc32)c1	Peg3 prom inh 68
CC(C)c1ccc(-n2cccc2/C=C2/C(=N)N3C=CSC3=NC2=O)cc1	TWEAK Fn14 block 55
C[n+]1c(/C=C/c2ccc(O)cc2)ccc2ccccc21	none
O=C(COC(=O)c1cc(S(=O)(=O)Nc2ccccc2Cl)ccc1O)Nc1nc2ccccc2s1	TROY signal inh 60
CN(c1ccc(Cl)cc1)S(=O)(=O)c1nnc(NC(=O)c2ccco2)s1	none
O=C1Cc2cc(S(=O)(=O)N3CCNCC3)ccc2N1	none
O=C(CCOc1ccccc1)N1CCN(c2ccc(O)cc2)CC1	none
CC(=O)NC12CC3CC(C1)CC(C(=O)OCC(=O)c1ccc4c(c1)OCCO4)(C3)C2	TROY signal inh 54, TWEAK Fn14 block 58
COc1cc2cc(C(=O)Nc3ccc4c(c3)OCCO4)[nH]c2cc1OC	TROY signal inh 77, TWEAK Fn14 block 93
CC(C)c1ccc2c(c1)CCC1C(C)(CN)CCCC21C (stereo not given)	Peg3 prom inh 109
COC(=O)c1nn(-c2nc(-c3cccc(OC)c3)cc(C(F)(F)F)n2)cc1[N+](=O)[O-]	TROY signal inh 58
CCN1CCCC1CNC(=O)c1ccc2c(c1)NC(=O)/C(=C\c1ccc(C)cc1)S2 (stereo not given)	Peg3 prom inh 102
CC(NS(=O)(=O)c1ccc(Br)cc1)C(=O)NCCc1ccccc1 (stereo not given)	TROY signal inh 56.8
O=C(O)CNC(=O)C(CS)Cc1ccccc1 (stereo not given)	CF NFkB block 55
O=C(COC(=O)Cc1ccc(Br)cc1)Nc1ccc(Cl)cn1	none
C=C1C(C(=O)N2CCOCC2)C1C(=O)N1CCOCC1 (stereo not given)	TROY signal inh 57, TWEAK Fn14 block 78
C#CCOCCOCCOCCNc1nc(N2CCN(C(=O)CCCCCCCCCCNC(=O)Cn3cc(C[C@@H](C)O)nn3)CC2)nc(N2CCN(C(=O)CCCCCCCCCCNC(=O)[C@@H]([C@H](C)O)n3cc(C)nn3)CC2)n1	TWEAK Fn14 block 83.8
COc1ccc(CNC(=O)C(c2ccc(C)cc2)N(Cc2cccs2)C(=O)c2ccc3c(c2)OCCO3)cc1 (stereo not given)	Peg3 prom inh 63.4, CF NFkB block 100.2, KKLEB tox -93.5
COc1cc(/C=C2/SC(=O)NC2=O)ccc1Oc1ccc([N+](=O)[O-])cc1[N+](=O)[O-]	TROY signal inh 54, TWEAK Fn14 block 56
CCC(CC)C(=O)Nc1cc([N+](=O)[O-])ccc1F	none
C=C(C)C(=O)Oc1ccc(N2C(=O)CCC2=O)cc1	none
COc1ccc(/C=C2/Sc3ccc(C(=O)NCCCN4CCOCC4)cc3NC2=O)cc1OC	Peg3 prom inh 88
CCCn1c(N)c(C(=O)CSc2nc3ccccc3c(=O)n2Cc2ccccc2)c(=O)[nH]c1=O	none
Cc1ccc(C(c2c(O)nc3n(c2=O)CCS3)c2c(O)nc3n(c2=O)CCS3)cc1	none
CCCCCCCCCc1nc2sc3c(c2c(=O)n1NC(=O)c1ccccc1[N+](=O)[O-])CC(C)(C)OC3	TROY signal inh 58.2
Cc1ccc(C2CN=NC23CCc2ccccc2C3=O)cc1 (stereo not given)	TWEAK Fn14 block 55
COc1cccc(NC(=O)C2(C)CCN2Cc2ccc(-c3ccccc3)o2)c1 (stereo not given)	none
O=C(NCCS(=O)(=O)NCCc1ccccc1)c1ccc2c(c1)OCO2	none

From PubChem BioAssay
